# Assay outcomes deposited in PubChem BioAssay by National Center for Advancing Translational Sciences (NCATS).
# Only some compounds are listed: those with a hit (about 6.2% of all), similar ones and a draw of the others.
# KB-3-1 cytotox: KB-3-1 parental cell cytotoxicity | Potency, µM (top dose mostly 46.1 µM), actives largely listed as cytotoxic | 400,000 compounds, 1.4% hits | KB-3-1 viability, CellTiter-Glo ATP luminescence, 72 h; also: % is scaled to controls: 0 for no effect and ±100 for the full control effect; nearly all actives have a fitted effect of over 60% in size
#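 Cells are dispensed, compounds pinned in, plates held at 37 °C for 72 h, then CellTiter-Glo is added and luminescence read after 10 minutes. Cell line: parental KB-3-1 in phenol-red-free DMEM, 10% FBS.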
# KB-V1 cytotox: kills drug-selected multidrug resistant KB-V1 cells. AID 1347076. 400,000 compounds, 3.4% hits. Potency, µM (highest dose often 46.1 µM), usual class: cytotoxic. KB-V1 MDR cells viability, CellTiter-Glo, 72 h; also: % is scaled to controls: 0 for no effect and ±100 for the full control effect; nearly all actives have a fitted effect of over 60% in size
#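 Compound-treated KB-V1 multidrug-resistant cells, 72 h, 37 degrees C; viability by CellTiter-Glo. Fitted qHTS curves give the values.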
# HT1080-NT tox: kills 2HG-producing HT-1080-NT fibrosarcoma cells | 360,000 compounds, 1.6% hits | HT-1080-NT fibrosarcoma viability, CellTiter-Glo ATP luminescence, 48 h | Potency, µM (highest dose often 46.1 µM), for the others: at the top dose activity, negative = less viability, usual class: cytotoxic;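 also: NT is the 2HG producing partner of a matched IDH1 knockdown line; 0% = DMSO-treated cells and -100% = media-only wells without cells; nearly all actives have a fitted effect of over 55% in size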
#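 HT-1080-NT; 750 cells/well; 5% FBS RPMI; 48 h compound, 37 degrees C; CellTiter-Glo luminescence; curve fitting and curve-class assignment.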
# S2 tox: viability counter-screen for ATXN expression inhibitors. S2 cells (HEK-293 line with an ATXN2-luciferase reporter) viability, CellTiter-Fluor protease fluorescence, 24 h. Potency, µM (doses to about 56.7 µM), usual class: cytotoxic. 400,000 compounds, 0.49% hits. AID 651635; also: nearly all actives have a fitted effect of over 40% in size
# ATXN2 expr inh: ATXN2 expression inhibition | HEK-293 ATXN2-luciferase reporter, luminescence, 24 h | Potency, µM (doses to about 57 µM), without a hit: top-dose activity change, negative = inhibition, actives largely listed as inhibitors | 360,000 compounds, 0.72% hits | AID 1745845; also: % is scaled to controls: 0 for no effect and ±100 for the full control effect; nearly all actives have a fitted effect of over 55% in size
#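 ATXN2-luciferase reporter cells (luciferase flanked by upstream and downstream ATXN2 gene portions) were treated 24 h at 37 °C with compounds at up to 57 uM. SteadyGlo luminescence gave expression; GF-AFC fluorescence gave viability.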
# HT1080 IDH1KD tx: HT-1080 IDH1 knockdown cell toxicity (counter line). HT-1080 IDH1 knockdown viability, ATP luminescence, 48 h. Potency, µM (titrated, usually from 46.1 µM), inactives show top-dose activity, negative = toxicity, most hits filed as cytotoxic. 360,000 compounds, 2% hits;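 also: 0% = DMSO wells and -100% = cell-free medium wells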
#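 Luminescent ATP read-out (CellTiter-Glo, 10 min at room temperature) after 48 h compound exposure at 37 °C gave viability of IDH1-knockdown HT-1080 cells. Activity was normalised to DMSO and cell-free wells, then fitted as concentration-response curves.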
# Starred values were filed as active, the others as inactive; i = inactive; ? = inconclusive; . = not tested or not shown; [ ] = dose if it differs, or a comment. Calls follow the shape of the dose curve; as a rule, active = well fitted curve in the direction sought with a large enough effect; inconclusive = small, poorly fitted or top-dose-only effect, or another doubt; inactive = no such curve, though single readings can be large; an effect the other way counts as inactive or inconclusive. Potency is read from the fitted curve at half-maximal effect.
SMILES,KB-3-1 cytotox,KB-V1 cytotox,HT1080-NT tox,S2 tox,ATXN2 expr inh,HT1080 IDH1KD tx
Cc1ccc2nc(-c3ccc(NC(=O)C(C)Sc4nncs4)cc3)sc2c1 (stereo unspecified),i,12µM*,?,i,.,-17%
CC(=O)Nc1ccc(N2C(=O)CSC2c2c(F)cccc2Cl)cc1 (stereo unspecified),?,i,-5%,.,.,-11%
CCCCCCCCc1ccc(CCC(N)(CO)CO)cc1,.,.,.,.,31µM*,.
CC1=NN(c2ccccc2)C(=O)/C1=C\c1ccc(Oc2ccc([N+](=O)[O-])cc2[N+](=O)[O-])cc1,i,i,21µM*,i,-22%[11.3 µM],10µM*
Cc1nc(-c2ccc([N+](=O)[O-])cc2)nc2[nH]ccc(=O)c12,i,i,?,i,58%,30%
CCCCCN1C=CC(=C2C(=O)c3ccccc3C2=O)C=C1,i,9.2µM*,23µM*,i,.,9.2µM*
COc1cc2c(cc1OC)C(=O)N1[C@H]3c4cc(Cl)ccc4OC[C@@H]3[C@H](c3ccccc3)[C@]1(C)C(=O)N2,?,?,-11%,i,-14%,?
COc1ccccc1NC(=O)Cn1c(=O)n(-c2cccc(C(C)=O)c2)c(=O)c2c3c(sc21)CN(C(C)=O)CC3,i,i,.,i,-1%,.
CCN(CC)CCOC(=O)C1(c2ccc(OC)c(OC)c2)CCCC1,i,21µM*,-15%,i,4%,-7%
O[C@H]1C[C@H](c2ccc(Cl)cc2)N(CC2CCCCC2)C[C@@H]1n1cc(C2CC2)nn1,?,?,?,35µM*,?,?
CCn1c(COc2ccc(=O)n(-c3ccccc3)n2)nnc1SCc1ccc(OC)cc1,i,18µM*,4%,i,10%,1%
COCCNC(=O)c1cc(-c2ccccc2OC)on1,9.2µM*,?,?,i,32%,-24%
Cc1ccc(S(=O)(=O)N(C(=O)c2ccncc2)c2ccc(OC(=O)c3ccncc3)c3ccccc23)c(C)c1,i,i,?,?,?,?
Nc1nc(Nc2cccc(F)c2)nc(NCc2ccco2)c1[N+](=O)[O-],?,?,9.2µM*,i,-4%,26µM*
Cc1ccc2c(c1)c1nc3ccccc3nc1n2CCN1CCOCC1,i,21µM*,-13%,i,-16%,-15%
CC1CN(C(=O)c2cccc(S(=O)(=O)N3CCN(c4ccc(F)cc4)CC3)c2)CC(C)O1 (stereo unspecified),i,?,8%,i,-2%,1%
Cc1ccccc1N(CC(=O)NC1CCCC1)C(=O)c1oc(C(C)(C)C)cc1C,i,16µM*,-6%,i,-36%,2%
Cc1ccc(N(C)S(=O)(=O)c2cccc(C(=O)NCC(c3ccco3)N3CCCC3)c2)cc1 (stereo unspecified),i,i,1%[9.24 µM],i,-12%,-1%
COC(=O)c1ccccc1NC(=O)c1cc(=O)c2ccc(C)c(C)c2o1,?,i,.,i,6%,.
CC(C)(C)c1ccc(-c2nc(C#N)c(NCc3cccnc3)o2)cc1,i,21µM*,?,i,32%,?
COc1cc(NC(=O)C2CCN(c3nnc(C)c4c(C)n(-c5ccccc5)nc34)CC2)cc(OC)c1,i,?,.,.,.,.
O=C(c1cc(-c2ccc(Cl)c(Cl)c2)on1)N1CCN(c2ccccc2)CC1,i,i,11%,i,21%,15%
CC1(C)NC(=O)N(CC(O)COc2ccc(-c3ccc(C#N)cc3)cc2)C1=O (stereo unspecified),i,21µM*,-8%,i,-16%,-10%
COc1ccc(C(CC(=O)c2ccc(C)cc2)C(C#N)C#N)cc1OC (stereo unspecified),?,?,21µM*,30µM*,?,23µM*
NC(=S)N/N=C/c1c(O)c(Br)cc2oc3c(c12)CCCC3,21µM*,?,-22%,i,?,-23%
